HT1080 IDH1KD tx: qHTS for induction of synthetic lethality in tumor cells producing 2HG: qHTS for the HT-1080-IDH1KD cell line; HT-1080 IDH1 knockdown viability, ATP luminescence, 48 h; Potency, µM (series often up to 46.1 µM), for inactives: at the top dose activity, negative = toxicity, usual class: cytotoxic; 2% of 360,000 active; AID 686971, 2013;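 note: potency is the fitted concentration of half-maximal effect; 0% = DMSO wells and -100% = cell-free medium wells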
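IDH1KD HT-1080 cells, 750/well, RPMI + 5% FBS; compound pinned after 2 h settling; 48 h, 37 °C; CellTiter-Glo luminescence; % activity normalised to DMSO and no-cell wells; curves fitted, classed by r2 and efficacy.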
TDP1 cell CPT: qHTS for Inhibitors of human tyrosyl-DNA phosphodiesterase 1 (TDP1): qHTS in cells in presence of CPT. chicken DT40 Tdp1-/-;hTDP1 cells + 20 nM CPT, ATP luminescence, 48 h. Potency, µM (series often up to 46.2 µM), inactives show at the highest dose activity change, negative = growth inhibition, actives largely listed as inhibitors. 12% of 420,000 active. AID 686979, 2013; note: potency is the fitted concentration of half-maximal effect; nearly all actives have a fitted effect of over 55% in size
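Chicken DT40 Tdp1-/- cells stably complemented with human TDP1 were seeded at 400 cells/well in medium containing 20 nM camptothecin, exposed to pin-transferred compounds, and grown at 37 °C for at least 48 hr. Viability was read as ATP luminescence.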
TDP1 cell noCPT: qHTS for Inhibitors of human tyrosyl-DNA phosphodiesterase 1 (TDP1): qHTS in cells in absence of CPT; 15% of 420,000 active; AID 686978, 2013; DT40 Tdp1-/- hTDP1 cells, no CPT, ATP luminescence, 48 h; Potency, µM (top dose mostly 46.2 µM), for inactives: top-dose activity change, negative = growth inhibition, most hits filed as inhibitors; note: potency is the fitted concentration of half-maximal effect; nearly all actives have a fitted effect of over 55% in size
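Compound effects on proliferation are scored in DT40 Tdp1-/-;hTDP1 cells in the absence of CPT. ATP levels (CellTiter-Glo luminescence) are recorded after a ≥48 hr, 37 °C incubation.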
IL-1B inflam inh: qHTS for Inhibitors of Inflammasome Signaling: IL-1-beta AlphaLISA Primary Screen; activity change, % at 57.5 µM; 4.7% of 360,000 active; THP-1 LPS/ATP IL-1B secretion, AlphaLISA, 16 h; hits give low values; in the data active = activity change below about -50%; inconclusive = mostly about -30% to -49%
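THP-1 cells pretreated 1 hr with compounds (up to 57.5 uM final), then stimulated with LPS (250 ng/mL final) plus ATP (1.25 mM final); secreted IL-1B measured by AlphaLISA after 16 hr, decreased signal indicating inhibition.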
HT1080NT lethal: qHTS for induction of synthetic lethality in tumor cells producing 2HG: qHTS for the HT-1080-NT fibrosarcoma cell line | HT-1080-NT fibrosarcoma viability, CellTiter-Glo ATP luminescence, 48 h | Potency, µM (titrated, usually from 46.1 µM), without a hit: at the top dose activity, negative = less viability, most hits filed as cytotoxic | 1.6% of 360,000 active | AID 686970, 2013;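 note: NT is the 2HG producing partner of a matched IDH1 knockdown line; potency is the fitted concentration of half-maximal effect; 0% = DMSO-treated cells and -100% = media-only wells without cells; nearly all actives have a fitted effect of over 55% in size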
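Fibrosarcoma NT cells, 750 per well in 5% FBS RPMI, were exposed to compound for 48 hours. Viability: CellTiter-Glo luminescence.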
* hit, by the source's call; ? = inconclusive; / = not tested or not shown; [ ] = another dose, or the depositor's remark. Shown are actives, neighbours in structure and some others; about 19% of the full set was active somewhere. Unless noted, calls come from the whole dose curve; as a rule, active = well fitted curve in the direction sought with a large enough effect; inconclusive = small, poorly fitted or top-dose-only effect, or another doubt; inactive = no such curve, though single readings can be large; an effect the other way counts as inactive or inconclusive. Unless noted, % is set by controls: 0 for no effect and ±100 for the full control effect.

SMILES | HT1080 IDH1KD tx | TDP1 cell CPT | TDP1 cell noCPT | IL-1B inflam inh | HT1080NT lethal
CCCOC(=O)c1c(NC(=O)/C=C/c2cnn(C)c2C)sc(C(=O)OCC)c1C | 7.5% | ? | -25.2% | 1.8 | 6.0%
CC1CCCCC1NCC(=O)NCc1ccc(F)cc1 (centres undefined) | 6.8% | 1.2% | 2.7% | -16.5 | -2.7%
O=c1[nH]c(Cc2ccccc2Cl)nc2ccccc12 | -1.2% | -4.7% | -13.8% | 12.5 | 1.0%
COc1ccccc1N1CCN(C(CNS(=O)(=O)c2ccccc2)c2cccnc2)CC1 (centres undefined) | -5.4% | 23.1µM* | 18.4µM* | 13.9 | -1.7%
O=C(Nc1ccccc1N1CCN(c2ccc(F)cc2)CC1)c1ccccc1 | 20.9% | 23.1µM* | 18.4µM* | ? | 14.0%
Cc1cc(C(=O)CN2C(=O)C(=O)N(Cc3ccccc3)C2=O)c(C)n1-c1ccc2c(c1)OCCO2 | ? | 14.6µM* | 20.6µM* | 24.8 | ?
CCn1ncc(CN2CCCC(C(=O)Nc3cccc(-c4cc5ccccc5[nH]4)c3)C2)c1C (centres undefined) | ? | 20.6µM* | ? | -93.6* | ?
Cc1cccc(N2C(N)=C(C#N)C(C#N)(C#N)C2c2ccccc2)c1 (centres undefined) | -15.8% | 20.6µM* | 10.3µM* | -9.5 | -19.9%
O=C(Nc1ccccc1)N1CCC(c2ccccc2)C1 (centres undefined) | 1.8% | 0.0% | 0.3% | -17.0 | 0.2%
CC(C)NS(=O)(=O)c1ccc(NC(=O)C(C)OC(=O)CCCOc2ccccc2)cc1 (centres undefined) | 19.2% | -23.9% | ? | 2.8 | 5.5%
Cc1nn(-c2ccccc2)c2c1N(CCCC(=O)NCc1ccc(N(C)C)cc1)C(=O)CS2 | / | 23.1µM* | 23.1µM* | / | /
Cc1ncccc1C(=O)N1CCCC(C(=O)c2ccc3c4c(cccc24)CC3)C1 (centres undefined) | -4.0% | ? | ? | -6.4 | -21.8%
N=C1C=CC=C2C1=NC1(CCCCC1)N2O | 7.2% | -29.1% | -24.9% | -12.4 | -22.3%
O=C(CCN1C(=O)/C(=C/c2ccccc2)SC1=S)NCCc1ccc(O)cc1 | ? | 16.4µM* | ? | -12.3 | ?
Cc1cn([C@H]2C[C@H](O)[C@@H](CNC(=O)[C@H](N)Cc3cscn3)O2)c(=O)[nH]c1=O | 3.7% | 0.7% | -25.1% | 10.3 | 0.2%
CC1=C(C(=O)OCC2CCCO2)C(c2ccccc2)C2=C(CC(C)(C)CC2=O)N1 (centres undefined) | -5.2% | -2.8% | -26.2% | -11.5 | 15.1%
COc1ccc(OC)c(-c2csc(NC(=O)Cc3ccccc3)n2)c1 | ? | ? | ? | -9.6 | ?
CCCN1CCC(C)(C(=O)Nc2ccccc2Oc2ccccc2)C1 (centres undefined) | 1.0% | -19.8% | ? | 0.0 | 5.1%
CCCCC(CC)CNC(=O)c1[nH]c(C)c(C(C)=O)c1C (centres undefined) | -6.9% | ? | 23.1µM* | 24.9 | 11.9%
O=C(c1ccc2c3c(cccc13)CC2)C1CCCN(Cc2ccncc2)C1 (centres undefined) | -6.1% | 13µM* | 9.2µM* | ? | 13µM*
COc1cccc(CN2CCC3(CC2)c2ccccc2[C@@H](NC(=O)c2ccccc2)[C@@H]3O)c1O | / | ? | -29.9% | / | /
Cc1cccc2cc3c(N)c(C#N)sc3nc12 | 17.1% | -29.9% | ? | -10.0 | 18.7%
O=C(NC1CCCCC1)c1cc(Nc2cccc(C(F)(F)F)c2)nc2ccccc12 | / | 20.6µM* | ? | / | /
O=C(NCc1ccco1)c1ccc2c(c1)N(Cc1ccccc1)C(=O)CS2=O (centres undefined) | 13.1% | -27.2% | -8.7% | 9.8 | 3.7%
CCOC(=O)c1c(S(=O)(=O)N2CCCC(C(=O)N(C)Cc3ccccc3)C2)c(C)n(C)c1C (centres undefined) | / | 11.6µM* | ? | / | /
SMILES | HT1080 IDH1KD tx | TDP1 cell CPT | TDP1 cell noCPT | IL-1B inflam inh | HT1080NT lethal
c1cc(N2CCCCC2)nc(N2CCCCC2)n1 | 4.0% | -26.5% | ? | 13.1 | -1.7%
CCOC1=C2[C@@H](CN(S(=O)(=O)c3ccc(C)cc3)[C@H]2c2ccccc2Cl)[C@H]2C(=O)N(C)C(=O)[C@H]2C1 | 5.3% | 25.9µM* | 16.4µM* | -0.4 | -0.4%
CC(C)(C)Cc1c(-c2ccccc2)nc2ccc(Br)cn12 | 3.0% | ? | 23.1µM* | 42.5 | -5.6%
Cc1cc(=O)n2nc(N3CCCC(C(=O)Nc4ccc(C)c(C)c4)C3)sc2n1 (centres undefined) | 0.6% | ? | ? | ? | 4.2%
CCc1ccc(N2CSC3=C(C#N)C(c4cccs4)CC(=O)N3C2)cc1 (centres undefined) | 6.1% | ? | 16.4µM* | -2.3 | 1.8%
CC(C)[C@H](NC(=O)OC(C)(C)C)c1cc(C(=O)NC2CC2)c(N)s1 | 0.1% | -19.0% | 4.0% | -0.9 | -2.4%
O=C(Nc1ccc(-c2cn3ccsc3n2)cc1)C1CCCC1 | ? | 14.6µM* | 16.4µM* | 1.2 | -20.5%
CCc1cccc2c1Sc1ccccc1CC2N1CCNCC1 (centres undefined) | ? | 16.4µM* | 16.4µM* | -92.5* | -17.8%
Cc1ccc(S(=O)(=O)CC(=O)Nc2ccc3nc(C)sc3c2)cc1 | 12.7% | -4.2% | 7.0% | -5.7 | 9.4%
O=C(Nc1cccc(C(F)(F)F)c1)c1ccc2c(c1)nnn2C1CCCC1 | / | ? | 8.2µM* | / | /
Cc1ccccc1NC(=O)c1c(C)oc2ccc(O)c(CN3CCCCCC3)c12 | / | 23.1µM* | 20.6µM* | / | /
CCS(=O)(=O)C1=NN2C(=N)/C(=C\c3ccc(OCCOc4cccc(OC)c4)c(OC)c3)C(=O)N=C2S1 | -0.5% | -17.5% | 14.9% | 18.5 | -6.3%
CCN(Cc1ccccc1)C(=O)CCS(=O)(=O)c1ccc2c(c1)n(C)c(=O)c(=O)n2C | -0.5% | -24.4% | -12.3% | 0.9 | -12.0%
Cc1noc(C)c1-c1cncnc1N(C)Cc1ccco1 | / | -4.0% | -8.4% | / | /

Screening results: PubChem, National Center for Advancing Translational Sciences (NCATS)
